The values below come from PubChem BioAssay (NCATS).

Experiment [1] is described as follows: qHTS of pediatric cancer cell lines to identify multiple opportunities for drug repurposing: Primary screen for MG 63 (6-TG R) cells (AID 1347105). Note: nearly all actives have a fitted effect of over 50% in size. Note: potency is the fitted concentration of half-maximal effect. The gist of the method:
(§1)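 500-1,000 cells/well; 5 h pre-incubation 37 °C/5% CO2; compound pinned; 48 h; CellTiter-Glo, 15 min RT; luminescence. MIPE 11-pt from 0.78 nM, NPC 8-pt from 0.59 nM final. Bortezomib 2.3 µM final as positive control.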

Experiment [2] is described as follows: qHTS of pediatric cancer cell lines to identify multiple opportunities for drug repurposing: Primary screen for control Hh wild type fibroblast cells (AID 1347106).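 Note: series mostly up to about 46 µM; a drop in luminescence marks cytotoxicity and a rise apparent proliferation; nearly all actives have a fitted effect of over 55% in size.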 An outline of the steps:
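Cells (500-1,000/well) in growth media were settled 5 h at 37 degrees C, then given compounds for 48 h. Viability was read as CellTiter-Glo luminescence. Primary runs used MIPE at 11 points (0.78 nM-46 µM) and NPC at 8 points (0.59 nM-46 µM); follow-ups used 11 points.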
(In general: qHTS replaces the single test concentration by a dilution series.)

Experiment [3] is described as follows: qHTS of pediatric cancer cell lines to identify multiple opportunities for drug repurposing: Primary screen for Rh30 cells (AID 1347107). Note: series mostly up to about 46 µM; nearly all actives have a fitted effect of over 75% in size. An outline of the steps: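 Cells (500-1,000/well) rested 5 h, then received compounds for 48 h; metabolically active cells were measured by CellTiter-Glo luminescence. Final concentrations spanned up to 46 µM (MIPE, 11-point) or 0.59 nM-46 µM (NPC, 8-point) in primary screens, 11-point in follow-ups.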

Experiment [4] is described as follows: qHTS of pediatric cancer cell lines to identify multiple opportunities for drug repurposing: Primary screen for Rh41 cells (AID 1347108).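 Note: series mostly up to about 46 µM; luminescence drop marks cytotoxic hits; nearly all actives have a fitted effect of over 70% in size.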 The gist of the method:
as §1

Records with an inconclusive call do not appear. Active and inactive are the calls of the source. Calls come from the whole dose curve; as a rule, active = well fitted curve in the direction sought with a large enough effect; inconclusive = small, poorly fitted or top-dose-only effect, or another doubt; inactive = no such curve, though single readings can be large; an effect the other way counts as inactive or inconclusive.

For `Oc1c(Cl)cc(Cl)c(Cl)c1Cc1c(O)c(Cl)cc(Cl)c1Cl`, the Potency in experiment [1] is 6.68 µM (active). In addition, the Potency entry in experiment [2] and in experiment [3] was “inactive” in each case.
For `CCOCCn1c(N2CCCN(C)CC2)nc2ccccc21`, the Potency entry in experiment [1], in experiment [2], in experiment [3] and in experiment [4] was “inactive” in each case.
In the case of `CN1CCc2cccc3c2[C@H]1Cc1ccc(O)c(O)c1-3`, the Potency result in experiment [1] and in experiment [2] was “inactive” throughout.
Take `CN(C)CCOC(=O)C(c1ccccc1)C1(O)CCCC1` (stereo not given): the Potency entry in experiment [1], in experiment [2], in experiment [3] and in experiment [4] was “inactive” throughout.
For the molecule `CC(C(=O)O)c1cccc(Oc2ccccc2)c1` (stereo not given), the Potency result in experiment [1], in experiment [2], in experiment [3] and in experiment [4] was “inactive” throughout.
`CC(C)(C)NC[C@H](O)COc1cccc2c1CCCC2=O`: the Potency result in experiment [1], in experiment [2] and in experiment [3] was “inactive” throughout.
Regarding `Cc1cc(-c2ccccc2)nnc1NCCN1CCOCC1`, the Potency entry in experiment [1], in experiment [2] and in experiment [3] was “inactive” throughout.
In the case of `CCCCCCCCCCCCCCCCO`, the Potency entry in experiment [1], in experiment [2], in experiment [3] and in experiment [4] was “inactive” each time.
`C[C@]12CCC(=O)C=C1C=C[C@@H]1[C@@H]2CC[C@@]2(C)[C@H]1CC[C@@]21CCC(=O)O1`: the Potency result in experiment [1] and in experiment [2] was “inactive” each time.
As to `Nc1ccc(C(=O)NCC(=O)O)cc1`, the Potency result in experiment [1], in experiment [2], in experiment [3] and in experiment [4] was “inactive” throughout.
For `CCO[C@@H]1O[C@H](C(COCc2ccccc2)OCc2ccccc2)[C@H](OCc2ccccc2)[C@H]1O` (stereo not given in full), in experiment [1], the Potency was 10.6 µM (active). In addition, the Potency result in experiment [2] and in experiment [3] was “inactive” in each case.
On to `CNCCc1ccccn1`, for which the Potency entry in experiment [1], in experiment [2], in experiment [3] and in experiment [4] was “inactive” throughout.
As for `CCCc1ncc(C[n+]2ccccc2C)c(N)n1`, the Potency entry in experiment [1], in experiment [2], in experiment [3] and in experiment [4] was “inactive” throughout.
With `CCCCCCCCNC(C)C(O)c1ccc(SC(C)C)cc1` (stereo not given), in experiment [1], the Potency is 26.6 µM (active). In experiment [2], the Potency entry is “inactive”.
On to `CC1(COc2ccc(CC3SC(=O)NC3=O)cc2)CCCCC1` (stereo not given), for which the Potency entry in experiment [1], in experiment [2], in experiment [3] and in experiment [4] was “inactive” throughout.
